In PubChem BioAssay AID651791 (National Center for Advancing Translational Sciences (NCATS), 2012):
Results filed as inconclusive are left out. Activity calls are given as the source filed them. The call rests on the fitted dose curve; in most records, active means well fitted inhibition curve with a large enough effect; inconclusive means small, poorly fitted or top-dose-only effect; inactive means no such curve, though single readings can be large or run the other way.

Test: InCell qHTS Assay for Inhibitors of the mTORC1 Signaling Pathway in MEF (Tsc2-/-, p53-/-) Cells: Hit Validation; further: nearly all actives have a fitted effect of over 75% in size
Conditions: phospho-rpS6 immunofluorescence, 24 h; activity change, negative = inhibition: at 38.3 µM (top of the series)
Source text: The mammalian target of rapamycin (mTOR) is an intracellular serine/threonine kinase Aberrant regulation of mTOR signaling plays a causative role in a number of human diseases, including cancer, benign tumors such as lymphangioleiomyomatosis (LAM) and Tuberous Sclerosis Complex (TSC), and metabolic diseases such as diabetes and obesity. This project aims to identify inhibitors of ribosomal protein S6 (rpS6) phosphorylation. The phosphorylation of rpS6 is a key event downstream of mTOR activation. The assay uses a phospho-specific antibody of phospho-rpS6 to detect inhibitors of mTOR activation. Mutations in the Tsc1 and Tsc2 genes are the underlying genetic lesions responsible for TSC, causing constitutive activation of the mTORC1 pathway and leading to profound effects on cell metabolism. Aberrant metabolism in cancer has recently received significant attention as a target to develop therapeutic agents in the treatment of cancer.1 As Tsc2-/- cells have lost the ability to respond to energy and growth factor deprivation, these cells are unable to properly down regulate cellular biosynthetic processes in response to metabolic stress, and are thus extremely sensitive to glucose deprivation-induced death.2 A central goal of this project is to explore the unique cell survival and metabolic properties of cells with Tsc1 or Tsc2 by screening for compounds that selectively target the Tsc2-/- MEFs by screening both Tsc2-/- and WT MEF cell lines. We hope to better understand these aspects of TSC physiology in order to exploit them for therapeutic benefit. NIH Molecular Libraries Probe Production Centers Network [MLPCN] NIH Chemical Genomics Center [NCGC] MLPCN Grant: NS059428 Assay Submitter (PI): Blenis, John; Harvard University
For quantitative high throughput analysis of mTORC1 signaling, we developed a cell-based assay for immuno-fluorescence based detection of rpS6 phosphorylation on the Acumen Explorer that will be used a platform for the primary small molecule screen. Mouse embryonic fibroblasts (MEFs) are cultured in 1536-well plates using DMEM + 10% FBS. Twenty-four hrs after plating, test compounds (solubilized in DMSO) are delivered and incubated with the cells for 24 hrs at 37 degree Celsius. Following the incubation, media with compound is aspirated and the cells are fixed in 4% paraformaldehyde (PFA) containing PBS + 0.2% TX-100. Next, PFA is aspirated, cells are washed two times with PBS plus 0.2% TX-100 and the cells are blocked for 1 hr at room temperature (blocking buffer: LiCOR Blocking Buffer plus 0.2% TX-100). This is followed by aspiration and staining with Alexa-488 conjugated-phospho-rpS6 Ser235/236 antibody for 2 hours at room temperature (Cell Signaling Technology # 4803, 1:50 dilution in blocking buffer). Cells are washed two times with PBS plus 0.2% TX-100, and stained with 10 uM propidium iodide (PI) for 20-25 minutes for cell number measurement (1:500 dilution of Hoescht staining is also added for IN Cell imaging). The plates are scanned on the Acumen Explorer laser scanning instrument (TTP Labtech) using the 488nm laser for simultaneous excitation of the Alexa-488 and PI. The fluorescence emission from the Alexa-488 conjugated rpS6 phospho-235/236 antibody staining is selected using a […] band pass filter. Fluorescence emission from the PI stain is selected using a 575-640 nm band pass filter. The normalized phospho-S6 staining is calculated as the ratio of the integrated Alexa 488 intensity divided by the integrated PI intensity for the single concentration rapamycin control (7.5 nM) and DMSO columns. […] Inhibition of the pathway is defined based on the normalized phospho-S6 intensity in rapamycin treated cells. […]
Potency means the concentration at half of the fitted maximal effect.

SMILES | activity change, negative = inhibition [%] | Potency
Cc1ccccc1-c1nc(CN2C(=O)CN=C(c3ccccc3)c3ccccc32)c(C)o1 | -100 | 
CCN(CC)CCSc1nc2ccccc2c(=O)n1-c1ccc(Cl)cc1 | -100 | 
O=C(Nc1ccon1)c1cccn(Cc2cccc(Cl)c2)c1=O | -100 | 
CCN(CC)C(=O)c1ccc(NC(=O)CCn2nc(-c3ccc(C)cc3)c3ccccc3c2=O)cc1 | -100 | 
COc1ccc2nc(NC(=O)c3nc(S(=O)(=O)Cc4cccc(C)c4)ncc3Cl)sc2c1 |  | 18.5 µM (active)
CCOc1ccc(NC(=O)CSc2oc(-c3ccccc3)nc2S(=O)(=O)c2ccc(Cl)cc2)cc1 |  | 3.69 µM (active)
Cc1ccccc1-n1c(/C=C/c2c(C)[nH]c3ccccc23)nc2ccccc2c1=O | -100 | 
CCOc1ccc(CN(CCc2ccc3c(c2)OCO3)Cc2ccc(C)cc2)cc1 | -100 | 
Cc1ccccc1-n1c(/C=C/c2ccccc2F)nc2ccccc2c1=O | -100 | 
Cc1ccc(-n2c(/C=C/c3ccc(Br)s3)nc3ccccc3c2=O)cc1C | -100 | 
